# Compound activity: PubChem, National Center for Advancing Translational Sciences (NCATS)
# Hits are enriched below; roughly 17% of the tested compounds scored in any of these assays.
# DT40 TDP1 no CPT: qHTS for Inhibitors of human tyrosyl-DNA phosphodiesterase 1 (TDP1): qHTS in cells in absence of CPT | DT40 Tdp1-/- hTDP1 cells, no CPT, ATP luminescence, 48 h | Potency, µM (titrated, usually from 46.2 µM), for inactives: at the top dose activity change, negative = growth inhibition, most hits filed as inhibitors | 420,000 tested, 15% active | AID 686978, 2013; note: % is set by controls: 0 for no effect and ±100 for the full control effect; nearly all actives have a fitted effect of over 55% in size
#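 A cellular qHTS used chicken DT40 cells lacking endogenous Tdp1 but carrying stably transfected human TDP1. Compounds were applied without camptothecin, and cell growth kinetics were judged by ATP-dependent luminescence after ≥48 hr.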
# TDP1 cell CPT: growth inhibition of DT40 Tdp1-/-;hTDP1 cells with camptothecin (screen for TDP1 inhibitors). Potency, µM (doses to about 46.2 µM), inactives show top-dose activity change, negative = growth inhibition, actives largely listed as inhibitors. chicken DT40 Tdp1-/-;hTDP1 cells + 20 nM CPT, ATP luminescence, 48 h. 420,000 tested, 12% active; note: % is set by controls: 0 for no effect and ±100 for the full control effect; nearly all actives have a fitted effect of over 55% in size
#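 Chicken DT40 Tdp1-/- cells complemented with human TDP1, 400 cells/well, exposed to compounds plus 20 nM camptothecin for at least 48 h at 37 C; viability read as ATP content by CellTiter-Glo luminescence.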
# ClpP mod: qHTS Assay for Activators of ClpP. ATP-dependent Clp protease proteolytic subunit (Bacillus subtilis (strain 168)), P80244. purified B. subtilis ClpP, FRET peptide cleavage, 20 min. Potency, µM (titrated, usually from 57.5 µM), for the others: top-dose activity change, negative = active. 340,000 tested, 1.9% active. AID 651965, 2013; active = well fitted falling curve with a large enough effect; inconclusive = small, poorly fitted or top-dose-only effect; inactive = no such curve, though single readings can be large or run the other way; note: the source files actives as falling curves though it sought activators and does not explain the sign; nearly all actives have a fitted effect of over 65% in size
#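 Buffer: 100 mM Tris/HCl pH8, 100 mM KCl, 0.05% low protease BSA, 2.5% glycerol, 0.01% Tween-20. ClpP 10 microg/mL final; 20 min RT; delta FRET normalized to ADEP and DMSO controls.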
# TDP1 block: TDP1 (human) enzyme inhibition; Q9NUW8; 350,000 tested, 0.28% active; recombinant TDP1, AlphaScreen DNA substrate cleavage; Potency, µM (titrated, usually from 130 µM), for inactives: at the top dose activity change, negative = inhibition, usual class: inhibitors; note: % is set by controls: 0 for no effect and ±100 for the full control effect; nearly all actives have a fitted effect of over 40% in size
# Target sequence (Q9NUW8 whole entry, looked up): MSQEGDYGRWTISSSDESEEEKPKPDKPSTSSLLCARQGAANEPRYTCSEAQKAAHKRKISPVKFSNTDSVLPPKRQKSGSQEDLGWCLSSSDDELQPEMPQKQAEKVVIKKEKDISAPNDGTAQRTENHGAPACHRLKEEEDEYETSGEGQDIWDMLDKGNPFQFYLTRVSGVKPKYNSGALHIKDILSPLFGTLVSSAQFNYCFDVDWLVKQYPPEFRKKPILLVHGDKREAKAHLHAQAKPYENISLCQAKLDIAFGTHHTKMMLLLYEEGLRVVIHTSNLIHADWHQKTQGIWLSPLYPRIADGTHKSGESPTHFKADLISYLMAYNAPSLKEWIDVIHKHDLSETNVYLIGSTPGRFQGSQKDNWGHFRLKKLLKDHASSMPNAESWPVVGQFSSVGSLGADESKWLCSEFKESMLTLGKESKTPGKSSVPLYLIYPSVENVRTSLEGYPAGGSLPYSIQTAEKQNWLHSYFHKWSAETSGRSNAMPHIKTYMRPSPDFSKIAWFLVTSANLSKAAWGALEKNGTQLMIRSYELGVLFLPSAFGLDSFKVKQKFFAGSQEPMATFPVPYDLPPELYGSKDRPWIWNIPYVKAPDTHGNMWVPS
#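 Steps: enzyme plus compound, 15 min RT; add biotin/phosphotyrosine-FITC oligonucleotide (15 nM final), react 5 min; add donor/acceptor beads (10 ug/ml final), 10 min; read AlphaScreen. Tdp1 at 1 nM final.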
# * hit, by the source's call; ? = inconclusive; . = no result given; [ ] = another dose, or the depositor's remark. Unless noted, calls come from the whole dose curve; as a rule, active = well fitted curve in the direction sought with a large enough effect; inconclusive = small, poorly fitted or top-dose-only effect, or another doubt; inactive = no such curve, though single readings can be large; an effect the other way counts as inactive or inconclusive. Potency is the fitted concentration of half-maximal effect.
SMILES,DT40 TDP1 no CPT,TDP1 cell CPT,ClpP mod,TDP1 block
Cc1nc(SCc2ccc(Cl)cc2)c(C#N)c(C)c1Cl,.,.,-2%,-11%
COc1cc(NC(=O)Cn2c(=O)n(-c3cccc(C)c3)c(=O)c3c(C)c(C)sc32)cc(OC)c1,-29%,21µM*,-5%,-1%
Cc1nn2c(=O)cc(COc3ccc(/C=C(\C#N)C(=O)Nc4ccc(F)cc4)cc3)nc2s1,4%,-13%,1%,-12%
COc1ccc(OC)c(NC(=O)CSc2ncnc3c2cnn3-c2ccccc2Cl)c1,1.3µM*,2.1µM*,-3%,5%
CCC1Oc2ccc(C)cc2N(CC(=O)N(Cc2cccnc2)Cc2cccc(F)c2)C1=O (stereo unspecified),?,18µM*,0%,0%[56.1 µM]
COc1ccc(Br)c(C(=O)NCC2CCCCC2)c1,-17%,-18%,.,-2%
C=CCN(c1ccc(OC)cc1)S(=O)(=O)c1ccc(Cl)c(C(=O)OCC(=O)c2c(N)n(C)c(=O)n(C)c2=O)c1,?,?,1%,.
CO[C@@H]1[C@@H](O[C@@H]2O[C@H](C)[C@@H](O[C@H]3C[C@@](C)(O)[C@@H](O)[C@H](C)O3)[C@H](N(C)C)[C@H]2O)[C@@H](CC=O)C[C@@H](C)[C@@H](O[C@@H]2CC[C@H](N(C)C)[C@@H](C)O2)/C=C/C=C/C[C@@H](C)OC(=O)C[C@H]1O,-8%[21.1 µM],-29%[21.1 µM],.,.
COc1ccccc1/C=C/C(=O)NCCc1ccccn1,-4%,1%,.,7%
Cc1ccc(NC(=O)c2ccc(NCCCN3CCC(C)CC3)c([N+](=O)[O-])c2)cc1F,8.2µM*,4.6µM*,.,-1%
C(=Nc1cccnc1)c1ccc2ccccc2n1,1µM*,0.89µM*,-13%,.
COc1ccc(C(=O)NCc2nnnn2-c2ccc(C)c(C)c2)cc1,-27%,?,1%,3%
CCn1c(O)c(N=NC(=O)c2cccnc2)c2cc(Br)ccc21,23µM*,?,.,4%
COc1ccc2cc3c(N)c(C(=O)N4CCCC4)sc3nc2c1,21µM*,?,-7%,4%
CC(=O)O[C@H]1[C@H](C)OC=C[C@@H]1OC(C)=O,16µM*,?,2%,.
Cc1ccc(O)c(C(=O)CC(=O)c2cccc(F)c2)c1,2.6µM*,2.3µM*,0%,7%
CCS(=O)(=O)N1CCC(C(=O)Oc2ccccc2Br)CC1,8%,2%,28µM*,.
Cc1cccc(C)c1NC(=S)NC(C)CCc1ccccc1 (stereo unspecified),16µM*,?,-3%,3%
CCCc1c(-c2ccc(F)cc2)ncn1CCc1ccccc1OC,16µM*,?,2%,.
COc1ccc(OC)c(NC(=O)Nc2nnc([C@@H]3O[C@H](CO)[C@@H](O)[C@H]3O)s2)c1,1%,-8%,-7%,.
CCN(CC)CCCNC1=C(Cl)C(=O)c2ccccc2C1=O,4.1µM*,3.3µM*,.,.
CCOc1ccc(NS(=O)(=O)c2ccc(-c3coc(C)n3)cc2)cc1,?,?,0%,2%
Fc1cccc(NC(=S)NCc2ccc(Cl)cc2)c1,?,?,1%,0%
CC(C)NC(=O)CCCc1cn(C)c2ccccc12,-5%,-15%,32µM*,1%
COCCN(CCOC)Cc1cc(=O)oc2cc3c(cc12)CCC3,-21%,-21%,-11%,8%
SMILES,DT40 TDP1 no CPT,TDP1 cell CPT,ClpP mod,TDP1 block
Cc1oc2ccc(O)c(CN3CCN(C)CC3)c2c1C(=O)Nc1ccccc1,-9%,-29%,-2%,-5%
CCOC(=O)[C@]12CCCC=C1N(CCc1ccc(OC)c(OC)c1)C(=O)[C@H](CC(=O)N1CCCC1)C2,9.2µM*,12µM*,2%,.
CCCCCC1CCC(c2ccc(/C(N)=N/O)cc2)CC1 (stereo unspecified),8.2µM*,15µM*,-1%,.
CO[C@@H]1COC(=O)[C@H](COCc2ccccc2)NC(=O)C/C=C\[C@@H](C)[C@H](OC)COC(=O)[C@@H](C)NC(=O)C/C=C\[C@H]1C,.,.,.,11%[21 µM]
COCCNC(=S)N/N=C(\C)c1ccccc1F,?,?,.,4%
COc1ccc(NC(C)=O)cc1NC(C)C(=O)Nc1cccc(S(=O)(=O)N2CCOCC2)c1 (stereo unspecified),-18%,0%,0%,2%
CC(=O)N1N=C(c2ccc(Br)cc2)OC12CCCC2,-20%,-9%,1%,-1%
COc1ccc(S(=O)(=O)NCc2ccccn2)cc1Br,-2%,-10%,.,.
CCOc1ccc(C(=O)CN2CCN(S(=O)(=O)c3ccc(Br)cc3)CC2)cc1,-24%,?,0%,8%
O=C(NCCc1ccco1)C(=O)NCC1OCCCN1S(=O)(=O)c1ccccc1 (stereo unspecified),-16%,-22%,-1%,4%
Clc1cccc(-c2ccc(CNCCSc3nnnn3-c3ccccc3)o2)c1,?,?,-27%,5%
O=C(CS(=O)(=O)Cc1ccccc1)Nc1nc2c(s1)CCCC2,-17%,-4%,-1%,5%
Cc1cc(C)cc(NC(=O)Cn2c(=O)n(CC(=O)NCCc3ccccc3)c(=O)c3ccccc32)c1,-20%,-21%,-2%,2%
COc1cc(C(=O)Nc2nc3nc(-c4ccccc4)cc(=O)n3[nH]2)cc(OC)c1OC,5%,1%,-3%,2%
COc1ccccc1N1CCN(Cc2cc3c(cc2O)OCO3)CC1,-17%,-7%,.,.
CCOC(=O)C(=CNc1cc(C)nn1-c1ccc(Cl)cc1)C(=O)OCC,?,23µM*,931%,6%
Oc1ccc2ccccc2c1C=Nc1ccccc1-c1nc2ccccc2[nH]1,16µM*,?,?,8%
Cc1cc(NC(=O)Cc2ccccc2)cc(-c2nc3ccccc3o2)c1O,.,.,0%,6%
Cc1cc2nc(C)n(CCCNC(=O)Nc3cccc4ccccc34)c2cc1C,15µM*,23µM*,?,?
Cc1c(C)c2ccc(OC(C)C(=O)NCCCN3CCOCC3)c(C)c2oc1=O (stereo unspecified),19%,9%,4%,0%
N#Cc1c(C(F)(F)F)cc(-c2ccccc2)nc1SCC(=O)Nc1sc2c(c1C#N)CCC2,10µM*,13µM*,0%,-2%
O=C(NCc1ccccc1)C(C1CC1)n1c(-c2cccs2)nc2ccccc21 (stereo unspecified),9.2µM*,10µM*,4%,.
